We go through 61 compounds from PubChem BioAssay AID431 (Sanford-Burnham Center for Chemical Genomics, 2006).

Among all 63,000 compounds or so, about 1,100 (1.7%) were called active.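 Rule for the calls: active = compounds whose percent cytotoxicity in the single-dose primary screen, scaled between solvent and toxic-drug controls, exceeds 50; inactive = the rest.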 This excerpt belongs to a sample that is enriched for actives. Entries with a potency or affinity are not part of this list.

This experiment in a line: cytotoxicity in KRAS-transformed pancreatic duct cells, primary screen, cell-based, fluorescence, HTS (AID 431).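 Note: 0% = DMSO solvent wells and 100% = doxorubicin-treated wells.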 The conditions noted are these: HPDE-C7K KRASV12 cells, Alamar Blue viability, 48 h; at 10 µM; stronger effect = higher value. In general terms: Alamar Blue is a resazurin reagent that responds to reducing activity.
On to `Cc1c(C(=O)Nc2ccc(C(=O)O)cc2)cnn1C`, for which the cytotoxicity is 7.2% (inactive). With `CCOC(=O)c1nc2ccccc2s1` the figure was -9.2% (inactive); with `COc1ccc(-c2cnc(N)nc2-c2ccc(OC)cc2O)cc1`, -1.3% (inactive). Take `O=C(Nc1ccc(-c2noc(-c3cccs3)n2)cc1)c1cccnc1`: the cytotoxicity was 52.5% (active).

For the compound `CC(=O)Nc1ccc(C(=O)CSc2nnc(Cn3nnc4ccccc43)n2C)cc1`, the cytotoxicity was 3.6% (inactive). For the compound `COc1ccc(-c2nc(CS(=O)CC(=O)NCc3ccco3)c(C)o2)cc1OC` (stereo unspecified), the cytotoxicity is 1.1% (inactive). `O=C(Nc1ccc2c(c1)oc1ccccc12)c1ccncc1`: the cytotoxicity is 7.8% (inactive). For `Cc1ccc2nc(-c3ccc(NC(=O)c4ccco4)cc3)[nH]c2c1`, the cytotoxicity is 14.5% (inactive).

Take `CCOc1ncccc1C(=O)OCC(=O)c1ccc[nH]1`: the cytotoxicity was 2.7% (inactive). Turning to `CCCCOc1ccc(C(=O)N2CCC(C)CC2)cc1`, the cytotoxicity is -4.4% (inactive).

Consider `CCOC(=O)N1CCN(C(=O)c2c(O)c3cccc4c3n(c2=O)CC4)CC1`, for which the cytotoxicity was -3% (inactive). For the compound `CCn1c(SCC(=O)Nc2ccc(C(=O)OC)cc2)nnc1-c1cccs1`, the cytotoxicity was -8.2% (inactive). As to `CC1CCCC(NC(=O)CSc2nnc(N)s2)C1C` (stereo unspecified), the cytotoxicity was -4.3% (inactive). With `c1ccc(-c2cc(-c3nc(-c4ccccn4)no3)c3ccccc3n2)cc1` the figure was 60.7% (active). With `Nc1c(C(=O)NCCN2CCOCC2)c2nc3ccccc3nc2n1CCc1ccccc1F` the figure was 7.5% (inactive); with `O=C(C1CCN(S(=O)(=O)c2cccc3cccnc23)CC1)N1CCCC1`, 3.6% (inactive); with `COc1cc(CC(=O)NCc2ccc3c(c2)OCO3)cc(OC)c1OC`, -11.8% (inactive). With `Cc1oc2c(O)c(O)ccc2c(=O)c1-c1cnn(-c2ccccc2)c1` the figure was 0.8% (inactive); with `CCN1CCN(Cc2cc(=O)oc3ccc(Cl)cc23)CC1`, -11% (inactive). Turning to `Cc1ccc(O)c(-c2cc(C(=O)Nc3ccc(S(=O)(=O)N4CC(C)OC(C)C4)cc3)[nH]n2)c1` (stereo unspecified), the cytotoxicity was -13.4% (inactive).

For the compound `COc1ccc(CNc2oc(-c3ccccc3)nc2C#N)cc1`, the cytotoxicity is 3.8% (inactive).

For the compound `CCCCCCc1cc2cc(-c3nnc(-c4ccccc4O)o3)c(=O)oc2cc1O`, the cytotoxicity was 55.8% (active). With `O=C(CCn1c(=O)c2sccc2n(CC(=O)OCc2ccccc2)c1=O)NCc1ccco1` the figure was -12.9% (inactive); with `CCOc1ccc(C(C)(N)C(=O)O)cc1` (stereo unspecified), 5.7% (inactive); with `COc1cccc(N2CCN(Cc3coc4c(Cl)cc(Cl)cc4c3=O)CC2)c1`, 65% (active). In the case of `Cc1ccnc(N(C(=O)c2cccs2)C(=O)c2cccs2)c1`, the cytotoxicity is -0.7% (inactive). On to `Clc1ccc2oc(-c3ccccc3)nc2c1`, for which the cytotoxicity was 3.5% (inactive). For `COc1cc(C2C(C(=O)c3cccs3)=C(O)C(=O)N2c2cc(C)on2)ccc1O` (stereo unspecified), the cytotoxicity is 14.5% (inactive). `O=C(O)c1ccc(NS(=O)(=O)c2ccc3c(c2)OCCO3)cc1`: the cytotoxicity was 1.7% (inactive). With `COc1ccc(-c2noc(CN(C)S(=O)(=O)c3ccc(Cl)cc3)n2)cc1OC` the figure was 27.5% (inactive); with `CC(Oc1ccccc1)C(=O)N1CCCc2ccccc21` (stereo unspecified), -9.7% (inactive). With `CCN(CC)c1ccc(NC(=O)c2cc3ccccc3o2)c(C)c1` the figure was -6% (inactive). With `CC(C)n1nc(C(=O)Nc2nc3ccc(S(C)(=O)=O)cc3s2)c2ccccc2c1=O` the figure was 53.7% (active); with `COC(=O)c1ccc(C)c(NS(=O)(=O)c2ccc(OC)cc2)c1`, 65.2% (active); with `Cn1c(=O)n(CC(=O)OCc2ccccc2)c(=O)c2c1nc1n2CCCN1C1CCCCC1`, 0.1% (inactive). On to `CCC(=O)c1ccc(O)cc1`, for which the cytotoxicity was -12% (inactive). Take `CSc1nc(N2CCOCC2)c2ccccc2n1`: the cytotoxicity was 9.1% (inactive). With `Cc1ccc(NC(=O)c2cnn(-c3ccccc3)c2NC(=O)c2ccco2)cc1C` the figure was -1.9% (inactive); with `COc1ccccc1C(c1nnnn1Cc1ccccc1)N1CCN(c2nc3ccccc3s2)CC1` (stereo unspecified), -13% (inactive); with `COc1cccc(NC(=O)c2oc3ccccc3c2NC(=O)C(C)(C)C)c1`, 17.5% (inactive).

Consider `S=C(N=Nc1ccccc1)NNc1ccccc1`, for which the cytotoxicity was 50.5% (active). With `COc1cc(C(=O)Nc2ccc(S(=O)(=O)N3CCCCC3C)cc2)cc(OC)c1OC` (stereo unspecified) the figure was 0.7% (inactive).

`CCNc1sc(C(=O)c2cccs2)c(N)c1-c1nc2ccccc2s1`: the cytotoxicity was 74.9% (active).

For `COC(=O)C1CCN(C(=O)COC(=O)Cc2c[nH]c3ccccc23)CC1`, the cytotoxicity is 2.5% (inactive). On to `CS(=O)(=O)N1CCc2cc(S(=O)(=O)Nc3ccc4oc5c(c4c3)CCCC5)ccc21`, for which the cytotoxicity was 84.6% (active). For `CCCOC(=O)c1[nH]c2c(c1C)C(=O)CC(c1ccc(OC)c(OC)c1)C2` (stereo unspecified), the cytotoxicity is -0.9% (inactive). Regarding `Cn1c(-c2ccc3c(c2)OCO3)cnc1NCc1ccccc1`, the cytotoxicity was -4.5% (inactive). With `Cc1ccc(C(=O)NCc2ccco2)cc1S(=O)(=O)N1CCCCC1` the figure was -20.4% (inactive); with `COc1cc(C2c3c(n[nH]c3C)C(=O)N2c2ccc(Br)cc2)ccc1O` (stereo unspecified), 37.4% (inactive); with `CCOC(=O)CSC1=C(C#N)C(c2ccc(Cl)cc2)CC(=O)N1` (stereo unspecified), -10.7% (inactive).

Turning to `COc1ccc(OC)c(C(O)c2coc3ccc(O)c(CN4CCOCC4)c23)c1` (stereo unspecified), the cytotoxicity is 5.9% (inactive). `COCCn1c(SCC(=O)Nc2ccccc2)nc2c1c(=O)[nH]c(=O)n2C`: the cytotoxicity is -3.2% (inactive). With `Cc1nc(N)sc1-c1csc(Nc2ccccn2)n1` the figure was -9.8% (inactive); with `O=S1(=O)C=C(Sc2nnc(-c3ccccc3)o2)c2ccccc21`, 26.2% (inactive); with `Oc1ccc(Nc2nc(N3CCCC3)c3ccccc3n2)cc1`, 94.4% (active). In the case of `COc1cccc(C(=O)Nc2ccc(NC(=O)C(C)(C)C)cn2)c1`, the cytotoxicity is 19.5% (inactive). For the compound `COc1ccccc1NC(=O)N1CCCC1C(=O)Nc1nnc(C(C)C)s1` (stereo unspecified), the cytotoxicity was 4.6% (inactive). With `C=CCn1c(SCC2=C(C(=O)OCC)C(C)NC(=O)N2)nnc1C1CCCCC1` (stereo unspecified) the figure was -17.2% (inactive); with `COC(=O)Cn1cnc2c(C#N)c3n(c2c1=O)CCCCC3`, -14.2% (inactive); with `COc1ccc(C(=O)c2ccc(OC)c(OC)c2)cc1OC`, -8.4% (inactive). With `O=C(Nc1cnn(Cc2ccccc2)c1)c1cc2nc(-c3ccco3)cc(C(F)(F)F)n2n1` the figure was 24.8% (inactive).
